According to PubChem BioAssay (EPA / NIEHS):
Inconclusive results are not listed. Active and inactive are the calls of the source. The calls were made as follows: active = hit-call score of the fitted dose curve at least 0.9, where 1 is the maximum; inconclusive = response in the unintended direction; inactive = score below 0.9.

The compounds below were run against bovine Estrogen Receptor (ER), ESR1 (gene 407238) (UniProt P49884) (assay: NVS_NR_bER: NovaScreen (NVS) Nuclear Receptor Binding Assay for bovine Estrogen Receptor (ER) (AID 2283345);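 also: actives lower the bound radioligand count which means they displace the ER ligand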).
Sequence of bovine Estrogen Receptor (ER), ESR1 (gene 407238) (P49884 whole entry, looked up): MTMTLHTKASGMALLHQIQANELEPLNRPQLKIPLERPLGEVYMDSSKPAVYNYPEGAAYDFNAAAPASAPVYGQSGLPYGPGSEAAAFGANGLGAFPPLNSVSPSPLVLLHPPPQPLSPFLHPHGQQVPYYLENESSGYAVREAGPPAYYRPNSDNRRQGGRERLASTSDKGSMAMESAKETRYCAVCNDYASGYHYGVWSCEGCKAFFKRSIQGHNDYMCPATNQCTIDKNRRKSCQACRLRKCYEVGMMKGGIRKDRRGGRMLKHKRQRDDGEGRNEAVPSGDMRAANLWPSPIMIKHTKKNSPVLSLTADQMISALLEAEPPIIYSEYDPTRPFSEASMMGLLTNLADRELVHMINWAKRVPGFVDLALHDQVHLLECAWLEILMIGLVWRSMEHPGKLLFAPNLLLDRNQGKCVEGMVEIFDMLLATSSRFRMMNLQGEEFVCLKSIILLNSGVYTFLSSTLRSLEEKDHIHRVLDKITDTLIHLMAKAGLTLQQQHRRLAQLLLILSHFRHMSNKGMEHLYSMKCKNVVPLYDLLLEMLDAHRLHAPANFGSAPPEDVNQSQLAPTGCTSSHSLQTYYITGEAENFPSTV
Outline: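 Scintillation counting of displaced radioligand gave the readout; bovine uterine membrane extract supplied the receptor. Measured 18 h post-dose, normalized to DMSO baseline. Single 25 uM duplicate screen preceded concentration-response follow-up.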

SMILES | outcome | AC50
C#C[C@]1(O)CC[C@H]2[C@@H]3CCC4=Cc5oncc5C[C@]4(C)[C@H]3CC[C@@]21C | inactive | –
CC(C)=CCO | inactive | –
CCCCCCCCC=O | inactive | –
CC(C)c1cccc(O)c1 | inactive | –
O=C(O)CCSCCC(=O)O | inactive | –
O=Nc1ccc(Nc2ccccc2)cc1 | inactive | –
c1cc(C(c2ccc(OCC3CO3)cc2)c2ccc(OCC3CO3)cc2)ccc1OCC1CO1 (stereo not given) | inactive | –
CC(=O)[C@H]1CC[C@H]2[C@@H]3CC=C4C[C@@H](O)CC[C@]4(C)[C@H]3CC[C@]12C | inactive | –
Nc1cccc(S(=O)(=O)c2cccc(N)c2)c1 | inactive | –
Cc1cc(C2(c3cc(C)c(O)cc3C)OS(=O)(=O)c3ccccc32)c(C)cc1O | – | 10.6 µM (active)
CN(C)c1ccc(O)c2c1C[C@H]1C[C@H]3[C@H](N(C)C)C(=O)C(C(N)=O)=C(O)[C@@]3(O)C(=O)C1=C2O | inactive | –
CC(C)C(C)(C)C(C)(C)C(C)(C)S | inactive | –
NNc1nc(-c2ccc(N)cc2)cs1 | inactive | –
C=CC(=O)OCC(O)COc1ccccc1 (stereo not given) | inactive | –
NC(=O)Nc1ccc(Cl)cc1 | inactive | –
CC(C)(C)C(=O)c1ccccc1 | inactive | –
CC1=CCC2C(C1)C2(C)C (stereo not given) | inactive | –
CNCCCC12CCC(c3ccccc31)c1ccccc12 | inactive | –
CCCc1c(OCCCOc2ccc(OCC(=O)O)cc2)ccc(C(C)=O)c1O | inactive | –
CCCCCCCCCC=O | inactive | –
